These results are taken from PubChem BioAssay (NCATS).

SMILES strings stand for the structures. Records with an inconclusive call do not appear. Calls of active or inactive are those of the source. Calls follow the shape of the dose curve; as a rule, active = well fitted curve in the direction sought with a large enough effect in the repeat runs; inconclusive = weak or mixed curves; inactive = no such curve, though single readings can be large; an effect the other way counts as inactive or inconclusive.
Also: nearly all actives have a fitted effect of over 55% in size.
Potency is read from the fitted curve at half-maximal effect.

Cytochrome P450 2C9 (Homo sapiens), sequence (P11712 whole entry, looked up): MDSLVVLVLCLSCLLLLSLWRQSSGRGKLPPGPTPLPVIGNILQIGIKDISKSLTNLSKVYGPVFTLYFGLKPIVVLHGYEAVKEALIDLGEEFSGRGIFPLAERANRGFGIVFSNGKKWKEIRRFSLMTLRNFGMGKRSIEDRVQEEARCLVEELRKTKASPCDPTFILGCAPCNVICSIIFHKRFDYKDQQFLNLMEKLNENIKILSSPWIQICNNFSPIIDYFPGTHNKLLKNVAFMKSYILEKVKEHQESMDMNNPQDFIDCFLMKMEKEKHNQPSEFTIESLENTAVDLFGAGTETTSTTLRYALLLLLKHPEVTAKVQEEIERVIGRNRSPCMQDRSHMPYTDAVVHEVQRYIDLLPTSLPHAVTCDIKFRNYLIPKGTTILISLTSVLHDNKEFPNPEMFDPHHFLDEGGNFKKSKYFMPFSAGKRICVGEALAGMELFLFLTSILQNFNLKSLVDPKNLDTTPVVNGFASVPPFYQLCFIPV
Cytochrome P450 2D6 (Homo sapiens), sequence (P10635 whole entry, looked up): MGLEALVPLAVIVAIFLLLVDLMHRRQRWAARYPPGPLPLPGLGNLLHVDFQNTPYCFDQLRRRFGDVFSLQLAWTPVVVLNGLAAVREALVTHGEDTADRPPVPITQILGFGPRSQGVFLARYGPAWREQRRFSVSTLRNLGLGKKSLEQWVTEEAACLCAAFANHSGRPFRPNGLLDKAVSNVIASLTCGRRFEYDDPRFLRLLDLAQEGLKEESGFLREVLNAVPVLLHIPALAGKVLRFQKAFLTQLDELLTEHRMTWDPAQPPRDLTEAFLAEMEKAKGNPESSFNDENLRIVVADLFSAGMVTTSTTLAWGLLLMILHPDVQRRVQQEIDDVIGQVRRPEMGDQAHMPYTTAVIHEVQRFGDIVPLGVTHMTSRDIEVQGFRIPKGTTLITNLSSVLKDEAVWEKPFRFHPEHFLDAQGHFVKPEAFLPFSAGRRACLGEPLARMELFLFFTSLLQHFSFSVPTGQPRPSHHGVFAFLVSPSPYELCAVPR

In one experiment the target is Cytochrome P450 2D6 (Homo sapiens) (UniProt P10635). The experiment in a line: Cytochrome P450 family 2 subfamily D member 6 (CYP2D6) small molecule antagonists: luciferase biochemical (cell-free) qHTS assay (AID 1645840). As to conditions: P450-Glo CYP2D6 enzyme, luciferin luminescence, 1 h; series mostly up to 57.4 µM. A digest of the protocol:
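P450-Glo CYP2D6 system: proluciferin substrate converted by enzyme to luciferin, read by luminescence proportional to activity. Enzyme-substrate mix with compound 10 min at room temperature, then NADPH regeneration 1 h before detection reagent.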
For orientation: Quantitative high-throughput screening tests each substance at several concentrations.
For `Cc1ccc2nc(-c3ccccn3)c(Nc3ccccc3C)n2c1`, the Potency was 21.3 µM (active).

On to `Cc1ccc(Cn2c(SCc3ccc(C(=O)N4CCCCCC4)cc3)nc3ccncc32)cc1`, for which the Potency was 7.56 µM (active).

With `COc1ccc(Cn2c(SCc3ccc(C(=O)NC4CCCC4)cc3)nc3ccncc32)cc1`, the Potency is 6.01 µM (active).

Turning to `CCc1ccc(CNC(=O)C2CCCN(c3nnc(C)c4c(C)n(-c5ccc(OC)cc5)nc34)C2)cc1` (stereo not given), the Potency is 7.56 µM (active).

Turning to `COc1ccc(CC(=O)NCC(c2cccs2)S(=O)(=O)c2ccc(Cl)cc2)cc1` (stereo not given), the Potency is 6.01 µM (active).

As to `COc1ccc(C(=O)Nc2nc3ccccc3n2CCOc2ccc(Cl)cc2)cc1`, the Potency entry was “inactive”.

Turning to `Cc1cccc(C)c1NC(=O)Cn1cc(C(=O)c2ccco2)c2ccccc21`, the Potency is 9.52 µM (active).

Regarding `O=C(NC1CCCCC1)c1ccc(CSc2nc3cccnc3n2Cc2ccccc2F)cc1`, the Potency is 9.52 µM (active).

For `CCOC(=O)c1ccc(NC(=O)CCn2c(=O)c3cccn3c3cccnc32)cc1`, the Potency result was “inactive”.

Regarding `COc1cccc(CNCc2cccn2-c2nnc(N3CCN(c4ccccc4)CC3)s2)c1`, the Potency was 3.38 µM (active).

On to `COc1ccccc1CNC(=O)C1CCCN(c2nc3ccccc3n3cccc23)C1` (stereo not given), for which the Potency is 2.68 µM (active).

As to `Cc1nc2c3ccccc3nc(NNC(=O)CCC(=O)N3CCN(c4ccc(F)cc4)CC3)n2n1`, the Potency entry was “inactive”.

As to `Cc1cccc2nc(-c3ccccn3)c(Nc3ccc(F)cc3)n12`, the Potency was 10.7 µM (active).

With `O=C(CC1N=C2c3ccccc3N=C(SCc3ccc(F)cc3)N2C1=O)NC1CCCCC1` (stereo not given), the Potency was 3.01 µM (active).

Take `O=C(CSc1nccn1Cc1ccc(F)cc1)Nc1nc2ccccc2s1`: the Potency is 10.7 µM (active).

Take `CC1(C#N)CCN(c2c(C(=O)N3CCC(S(C)(=O)=O)CC3)cnc3cc(F)c(F)cc23)CC1`: the Potency result is “inactive”.

As for `NC(=O)C(c1ccccc1)(c1ccccc1)[C@H]1CCN(CCc2ccc3c(c2)CCO3)C1`, the Potency is 0.0425 µM (active).

As for `Cc1cc(-n2c(SCc3ccccc3F)nc3[nH]ncc3c2=O)ccc1Cl`, the Potency is 19 µM (active).

Regarding `CCCCCCCCCCCCCCCCNc1ccc(C(=O)O)cc1`, the Potency entry is “inactive”.

Consider `COCCOc1nc(N)c2[nH]c(=O)n(Cc3ccc(C(=O)O)cc3)c2n1`, for which the Potency entry is “inactive”.

As for `Cc1ccc(CSC2=Nc3ccccc3C3=NC(CC(=O)NCc4cccs4)C(=O)N23)cc1` (stereo not given), the Potency is 6.74 µM (active).

As for `COc1cc(C(c2c(C)[nH][nH]c2=O)c2c(C)[nH][nH]c2=O)ccc1OC(=O)c1cccc(C)c1`, the Potency entry is “inactive”.

Take `Cc1ccc(CSc2nc3ccncc3n2Cc2nc(-c3ccccc3C)oc2C)cc1`: the Potency was 2.39 µM (active).

With `CC(C)OCc1cc(CN2CCN(c3cccc(C(F)(F)F)c3)CC2)c(O)c2ncccc12`, the Potency entry was “inactive”.

For the compound `COC(=O)C1=C(c2ccccc2)c2ccccc2S(=O)(=O)N1CC(=O)Nc1ccccc1Cl`, the Potency is 3.79 µM (active).

With `O=C(Cn1c(=O)n(-c2ccc(Cl)cc2)c(=O)c2oc3ccccc3c21)Nc1ccccc1`, the Potency is 0.849 µM (active).

Turning to `Clc1cccc(-n2ncc3c(NCCCn4ccnc4)ncnc32)c1`, the Potency was 2.13 µM (active).

On to `Cc1ccc(-n2c(SCc3cccc(F)c3)nc3[nH]ncc3c2=O)cc1C`, for which the Potency was 8.49 µM (active).

As for `CCN1CCN(CCCNC(=O)c2cc3c(s2)-c2c(C)cccc2OC3)CC1`, the Potency was 10.7 µM (active).

For the compound `CC1(C#N)CCN(c2c(C(=O)N3CCC(C(=O)C4CC4)CC3)cnc3ccc(F)cc23)CC1`, the Potency is 10.7 µM (active).

As to `COc1ccccc1Nc1nc(-c2ccccc2F)nc2ccccc12`, the Potency entry is “inactive”.

With `CCCCn1cnc2cc(NCc3ccccc3Cl)ccc21`, the Potency was 0.12 µM (active).

Take `COc1ccc(CN(C2CCCCC2)[S+](=O)([O-])c2ccc(C)cc2)cc1OC`: the Potency entry was “inactive”.

In the case of `COc1ccc(CCNC(=O)c2nc(SCc3ccccc3F)ncc2Cl)cc1OC`, the Potency result is “inactive”.

Consider `CC(C)c1ccc(Nc2c(-c3ccccn3)nc3ccccn23)cc1`, for which the Potency is 26.8 µM (active).

Take `CC1(C#N)CCN(c2c(C(=O)N3CCC(C(=O)C4CC4)CC3)cnc3c(F)cc(F)cc23)CC1`: the Potency was 16.9 µM (active).

As to `CCc1ccc(-n2c(SCc3ccccc3C)nc3[nH]ncc3c2=O)cc1`, the Potency is 9.52 µM (active).

Regarding `CN1C(=O)c2ccccc2Sc2ccc(NC(=O)Cc3ccc(Cl)cc3)cc21`, the Potency was 6.01 µM (active).

For `CCn1cc2nc(SCC(=O)Nc3ccc(OC)c(OC)c3)n(Cc3ccc(Cl)cc3)c(=O)c2n1`, the Potency is 9.52 µM (active).

With `CCOc1ccc(C(NC(=O)c2cc(OC)c(OC)c(OC)c2)c2cc(Cl)c3cccnc3c2O)cc1` (stereo not given), the Potency result is “inactive”.

Another experiment has as its target Cytochrome P450 2C9 (Homo sapiens) (UniProt P11712). In words: Cytochrome P450 family 2 subfamily C member 9 (CYP2C9) small molecule antagonists: luciferase biochemical (cell-free) qHTS assay (AID 1645842). To be noted: P450-Glo CYP2C9 enzyme assay, luciferin luminescence; series mostly up to 57.4 µM. A digest of the protocol:
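P450-Glo CYP2C9 system: proluciferin substrate with enzyme in mix containing 0.4% BSA, 10 min at room temperature, then NADPH regeneration solution added and incubated 1 h at 37C. Detection reagent stopped reaction; luminescence read after 20 min as RLU.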
Consider `Cc1ccc2nc(-c3ccccn3)c(Nc3ccccc3C)n2c1`, for which the Potency was 1.9 µM (active).

For `Cc1ccc(Cn2c(SCc3ccc(C(=O)N4CCCCCC4)cc3)nc3ccncc32)cc1`, the Potency result is “inactive”.

On to `COc1ccc(Cn2c(SCc3ccc(C(=O)NC4CCCC4)cc3)nc3ccncc32)cc1`, for which the Potency was 0.674 µM (active).

Regarding `CCc1ccc(CNC(=O)C2CCCN(c3nnc(C)c4c(C)n(-c5ccc(OC)cc5)nc34)C2)cc1` (stereo not given), the Potency was 1.69 µM (active).

Take `COc1ccc(CC(=O)NCC(c2cccs2)S(=O)(=O)c2ccc(Cl)cc2)cc1` (stereo not given): the Potency was 2.39 µM (active).

In the case of `COc1ccc(C(=O)Nc2nc3ccccc3n2CCOc2ccc(Cl)cc2)cc1`, the Potency is 26.8 µM (active).

Regarding `Cc1cccc(C)c1NC(=O)Cn1cc(C(=O)c2ccco2)c2ccccc21`, the Potency is 3.79 µM (active).

`O=C(NC1CCCCC1)c1ccc(CSc2nc3cccnc3n2Cc2ccccc2F)cc1`: the Potency is 0.338 µM (active).

For `CCOC(=O)c1ccc(NC(=O)CCn2c(=O)c3cccn3c3cccnc32)cc1`, the Potency was 10.7 µM (active).

Take `COc1cccc(CNCc2cccn2-c2nnc(N3CCN(c4ccccc4)CC3)s2)c1`: the Potency was 9.52 µM (active).

In the case of `COc1ccccc1CNC(=O)C1CCCN(c2nc3ccccc3n3cccc23)C1` (stereo not given), the Potency is 0.0674 µM (active).

For the compound `Cc1nc2c3ccccc3nc(NNC(=O)CCC(=O)N3CCN(c4ccc(F)cc4)CC3)n2n1`, the Potency is 3.79 µM (active).

For the compound `Cc1cccc2nc(-c3ccccn3)c(Nc3ccc(F)cc3)n12`, the Potency was 1.2 µM (active).

As to `O=C(CC1N=C2c3ccccc3N=C(SCc3ccc(F)cc3)N2C1=O)NC1CCCCC1` (stereo not given), the Potency is 2.68 µM (active).

For `O=C(CSc1nccn1Cc1ccc(F)cc1)Nc1nc2ccccc2s1`, the Potency was 7.56 µM (active).

On to `CC1(C#N)CCN(c2c(C(=O)N3CCC(S(C)(=O)=O)CC3)cnc3cc(F)c(F)cc23)CC1`, for which the Potency result is “inactive”.

Regarding `NC(=O)C(c1ccccc1)(c1ccccc1)[C@H]1CCN(CCc2ccc3c(c2)CCO3)C1`, the Potency is 8.49 µM (active).

As to `Cc1cc(-n2c(SCc3ccccc3F)nc3[nH]ncc3c2=O)ccc1Cl`, the Potency was 23.9 µM (active).

As for `CCCCCCCCCCCCCCCCNc1ccc(C(=O)O)cc1`, the Potency entry was “inactive”.

Turning to `COCCOc1nc(N)c2[nH]c(=O)n(Cc3ccc(C(=O)O)cc3)c2n1`, the Potency result was “inactive”.

Regarding `Cc1ccc(CSC2=Nc3ccccc3C3=NC(CC(=O)NCc4cccs4)C(=O)N23)cc1` (stereo not given), the Potency was 0.379 µM (active).

Turning to `COc1cc(C(c2c(C)[nH][nH]c2=O)c2c(C)[nH][nH]c2=O)ccc1OC(=O)c1cccc(C)c1`, the Potency was 12 µM (active).

Consider `Cc1ccc(CSc2nc3ccncc3n2Cc2nc(-c3ccccc3C)oc2C)cc1`, for which the Potency was 7.56 µM (active).

Regarding `CC(C)OCc1cc(CN2CCN(c3cccc(C(F)(F)F)c3)CC2)c(O)c2ncccc12`, the Potency is 12 µM (active).

With `COC(=O)C1=C(c2ccccc2)c2ccccc2S(=O)(=O)N1CC(=O)Nc1ccccc1Cl`, the Potency is 4.77 µM (active).

On to `O=C(Cn1c(=O)n(-c2ccc(Cl)cc2)c(=O)c2oc3ccccc3c21)Nc1ccccc1`, for which the Potency was 4.77 µM (active).

Regarding `Clc1cccc(-n2ncc3c(NCCCn4ccnc4)ncnc32)c1`, the Potency was 0.379 µM (active).

As for `Cc1ccc(-n2c(SCc3cccc(F)c3)nc3[nH]ncc3c2=O)cc1C`, the Potency is 1.51 µM (active).

In the case of `CCN1CCN(CCCNC(=O)c2cc3c(s2)-c2c(C)cccc2OC3)CC1`, the Potency entry is “inactive”.

As for `CC1(C#N)CCN(c2c(C(=O)N3CCC(C(=O)C4CC4)CC3)cnc3ccc(F)cc23)CC1`, the Potency is 1.9 µM (active).

`COc1ccccc1Nc1nc(-c2ccccc2F)nc2ccccc12`: the Potency was 12 µM (active).

As for `CCCCn1cnc2cc(NCc3ccccc3Cl)ccc21`, the Potency was 2.13 µM (active).

Turning to `COc1ccc(CN(C2CCCCC2)[S+](=O)([O-])c2ccc(C)cc2)cc1OC`, the Potency is 3.79 µM (active).

For the compound `COc1ccc(CCNC(=O)c2nc(SCc3ccccc3F)ncc2Cl)cc1OC`, the Potency is 0.379 µM (active).

Take `CC(C)c1ccc(Nc2c(-c3ccccn3)nc3ccccn23)cc1`: the Potency was 1.2 µM (active).

With `CC1(C#N)CCN(c2c(C(=O)N3CCC(C(=O)C4CC4)CC3)cnc3c(F)cc(F)cc23)CC1`, the Potency was 9.52 µM (active).

`CCc1ccc(-n2c(SCc3ccccc3C)nc3[nH]ncc3c2=O)cc1`: the Potency was 19 µM (active).

As to `CN1C(=O)c2ccccc2Sc2ccc(NC(=O)Cc3ccc(Cl)cc3)cc21`, the Potency is 12 µM (active).

Take `CCn1cc2nc(SCC(=O)Nc3ccc(OC)c(OC)c3)n(Cc3ccc(Cl)cc3)c(=O)c2n1`: the Potency was 3.79 µM (active).

Take `CCOc1ccc(C(NC(=O)c2cc(OC)c(OC)c(OC)c2)c2cc(Cl)c3cccnc3c2O)cc1` (stereo not given): the Potency is 30.1 µM (active).
